Data from PubChem BioAssay.
Active and inactive are the calls of the source.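 Rule for the calls, unless noted: active = compounds whose cell count with miR-34 switched on is under 0.7 times the count with it off; inactive = the rest.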 Where a SMILES comes first, the peptide text is derived from it.

Columns and labels:
[1] = sensitizers of A549 cells to miR-34 induction, primary screen, imaging, A549 dox-inducible miR-34, nuclei and caspase counts (AID 1347080); settings: A549 miR-34 inducible, Hoechst nuclei count, 48 h
[2] = survival rescue of mitochondrial mutant cells in low glucose, primary screen, MELAS cybrids, Rieske KO mouse fibroblasts, CellTiter-Glo (AID 1508586;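 active = mean z-score across replicates of 1.96 or higher in either the MELAS or the Rieske mutant cell line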;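 note: z relative to plate mean and SD of compound and empty wells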)
[3] = stronger effect = lower value, cell number ratio, induced over uninduced
[4] = measured here: relative caspase fold change +Dox/-Dox
[5] = measured here: total cells with miR-34 induction, stronger effect = lower value
[6] = measured here: total cells without miR-34 induction
[7] = MELAS cybrid survival, CellTiter-Glo 48 h, stronger effect = higher value
[8] = Rieske KO mouse fibroblast survival, CellTiter-Glo 72 h
Note: test concentration not given here.

Row | SMILES | fold change [1, 3] | fold change [1, 4] | cell count [1, 5] | cell count [1, 6] | z-score [2, 7] | z-score [2, 8]
1 | COc1cc2c(cc1O)CC[C@@H]1[C@H]2CC[C@]2(C)C(O)CC[C@@H]12 (stereo not given in full) | 1.05 (inactive) | 0.703 | 1820 | 1740 | 1.32 (inactive) | 0.434
2 | COc1ccc(S(=O)(=O)N(C(C)=O)c2ccccc2C=Cc2cc[n+]([O-])cc2)cc1 | 1.18 (inactive) | 0.723 | 1240 | 1050 | 0.938 (inactive) | -0.247
3 | CCCC(Nc1nc(-c2ccc(NC(=O)NCC)c(OC)c2)ncc1C)c1cccnc1 (stereo not given) | 1.06 (inactive) | 0.656 | 1450 | 1370 | 2.93 (active) | -1.09
4 | N#CC1C[C@@H]2C[C@H]2N1C(=O)C(N)C12CC3CC(CC(O)(C3)C1)C2 (stereo not given in full) | 0.986 (inactive) | 0.858 | 7460 | 7570 | -0.404 (inactive) | 0.586
5 | Cc1cn(C2OC(CO)C(O)C2F)c(=O)[nH]c1=O (stereo not given) | 0.93 (inactive) | 0.942 | 9750 | 10500 | -0.347 (inactive) | 0.612
6 | C=C1CCC(O)CC1=CC=C1CCC[C@@]2(C)[C@H]1CC[C@H]2C(C)CCCC(C)(C)O (stereo not given in full) | 0.933 (inactive) | 0.682 | 7650 | 8200 | -0.475 (inactive) | 0.00368
7 | OC(CNCC(O)[C@H]1CCc2cc(F)ccc2O1)[C@@H]1CCc2cc(F)ccc2O1 (stereo not given in full) | 0.966 (inactive) | 0.954 | 6580 | 6810 | 1.33 (inactive) | 0.256
8 | CC(=O)c1cc([N+](=O)[O-])c(Sc2ccc(F)cc2F)s1 | 0.898 (inactive) | 0.374 | 8140 | 9060 | -0.42 (inactive) | 0.533
9 | CC1O[C@@H](OC2C(Oc3cc(O)c(C(=O)CCc4ccc(O)cc4)c(O)c3)OC(CO)C(O)C2O)C(O)C(O)C1O (stereo not given in full) | 0.973 (inactive) | 0.587 | 8080 | 8300 | -0.155 (inactive) | -0.191
10 | Cc1ccc(Cl)cc1N(CC(=O)Nc1c(F)cccc1F)S(C)(=O)=O | 0.888 (inactive) | 0.518 | 8090 | 9110 | -0.403 (inactive) | 0.642
11 | O=C1C(Cc2ccc(O)cc2)N2C(=O)CCN(C(=O)NCc3ccccc3)[C@H]2CN1Cc1cccc2ccccc12 (stereo not given in full) | 1.06 (inactive) | 0.528 | 2850 | 2690 | -0.585 (inactive) | -0.172
12 | CCCC(NC(=O)C(C#N)=Cc1cccc(Br)n1)c1ccccc1 (stereo not given) | 0.929 (inactive) | 0.922 | 824 | 888 | 3.82 (active) | -1.38
13 | CNCc1ccc(C)c(NC(=O)c2ccc(Nc3nc(-c4ccccc4)c4ccccc4n3)cc2)c1 | 0.989 (inactive) | 0.59 | 6570 | 6650 | -0.615 (inactive) | -0.107
14 | CN1[C@@H]2CC[C@@H]1CC(OC(=O)C(O)c1ccccc1)C2 (stereo not given in full) | 0.924 (inactive) | 0.78 | 8330 | 9020 | -0.279 (inactive) | -0.173
15 | CCCCc1nc2cc(C=CC(=O)NO)ccc2n1CCN(CC)CC | 1.12 (inactive) | 0.731 | 1070 | 951 | 0.665 (inactive) | -0.474
16 | Cc1c(CN2CCN(C(=O)C(C)O)CC2)sc2c(N3CCOCC3)nc(-c3cnc(N)nc3)nc12 (stereo not given) | 1.11 (inactive) | 0.549 | 2480 | 2230 | 2.06 (active) | -2.39
17 | CC(=Cc1ccccc1)C=C1SC(=S)N(CC(=O)O)C1=O | 0.909 (inactive) | 0.759 | 8290 | 9130 | -0.0963 (inactive) | 0.707
18 | CC(C)(C)OC(=O)NC1CCCCCC=CC2C[C@@]2(C(=O)NS(=O)(=O)C2CC2)NC(=O)C2CC(OC(=O)N3Cc4cccc(F)c4C3)CN2C1=O (stereo not given in full) | 0.897 (inactive) | 1.55 | 6840 | 7630 | -0.451 (inactive) | 0.469
19 | CC(C)N(CCC(c1ccccc1)c1cc(CO)ccc1O)C(C)C (stereo not given) | 0.934 (inactive) | 1.04 | 9810 | 10500 | -0.366 (inactive) | 0.299
20 | O=C(CCc1ccc(O)cc1)c1c(O)cc(O)cc1OC1OC(CO)C(O)C(O)C1O (stereo not given) | 0.988 (inactive) | 0.673 | 10200 | 10400 | -0.378 (inactive) | 0.518
21 | CC(C)C(C(=O)Nc1ccc(C(=O)NO)cc1)c1ccccc1 (stereo not given) | 0.964 (inactive) | 0.891 | 1000 | 1040 | 2.39 (active) | 0.0158
22 | CC1COCCN1c1cc(C2(S(C)(=O)=O)CC2)nc(-c2cccc3[nH]ccc23)n1 (stereo not given) | 0.703 (inactive) | 2.27 | 1950 | 2770 | 2.53 (active) | -0.319
23 | CC(C)CC(NC(=O)C(Cc1ccccc1)NC(=O)c1cnccn1)B(O)O (stereo not given) | 0.948 (inactive) | 0.953 | 1020 | 1080 | -0.496 (inactive) | -2.5

Row | SMILES | fold change [1, 3] | fold change [1, 4] | cell count [1, 5] | cell count [1, 6] | z-score [2, 7] | z-score [2, 8]
24 | C=C1C(=CC=C2CCC[C@]3(C)C(C(C)CCCC(C)C)CC[C@@H]23)CC(O)CC1O (stereo not given in full) | 0.908 (inactive) | 0.753 | 6380 | 7020 | 0.162 (inactive) | 0.335
25 | CC(C)OC(=O)C(C)N[P@](=O)(OCC1OC(n2ccc(=O)[nH]c2=O)[C@](C)(F)C1O)Oc1ccccc1 (stereo not given in full) | 0.909 (inactive) | 0.639 | 9560 | 10500 | -0.378 (inactive) | 0.864
26 | C[C@@H]1C(=O)O[C@H]2CC34[C@H]5C[C@@H](C(C)(C)C)C36C(OC(=O)[C@H]6O)O[C@@]4(C(=O)O5)[C@]21O (stereo not given in full) | 0.955 (inactive) | 1.23 | 7970 | 8340 | -0.0435 (inactive) | 0.0455
27 | CC(C)C(=O)Oc1ccc(CO)cc1C(CCN(C(C)C)C(C)C)c1ccccc1 (stereo not given) | 0.941 (inactive) | 0.385 | 8240 | 8760 | 0.0306 (inactive) | 0.055
28 | COC(=O)C(Cc1ccccc1)NC(=O)C(N)CC(=O)O (stereo not drawn) (H-Asp-Phe-OMe; configuration not given here) | 0.938 (inactive) | 0.532 | 8220 | 8770 | -0.285 (inactive) | -0.555
29 | CC(NC(=O)C(O)c1cc(F)cc(F)c1)C(=O)NC1C(=O)N(C)c2ccccc2-c2ccccc21 (stereo not given) | 0.896 (inactive) | 0.875 | 8040 | 8970 | -0.323 (inactive) | 1.18
30 | CC(C)(C(=O)NCC(F)(F)C(F)(F)F)C(=O)NC1C(=O)Nc2ccccc2-c2ccccc21 (stereo not given) | 0.97 (inactive) | 0.87 | 7630 | 7860 | -0.378 (inactive) | 0.321
31 | CC(C)NCC(C(=O)N1CCN(c2ncnc3c2C(C)CC3O)CC1)c1ccc(Cl)cc1 (stereo not given) | 1.1 (inactive) | 0.724 | 7580 | 6900 | -0.408 (inactive) | 0.0437
32 | CC(C)CC(NC(=O)C(CCc1ccccc1)NC(=O)CN1CCOCC1)C(=O)NC(Cc1ccccc1)C(=O)NC(CC(C)C)C(=O)[C@@]1(C)CO1 (stereo not given in full) | 0.898 (inactive) | 1.94 | 778 | 867 | -0.243 (inactive) | -3.69
33 | CCc1ccc(C=C2SC(=S)NC2=O)cc1 | 0.911 (inactive) | 0.424 | 7750 | 8500 | -0.119 (inactive) | 0.267
34 | Nc1nc(=O)n(C2CSC(CO)O2)cc1F (stereo not given) | 0.88 (inactive) | 0.906 | 7840 | 8920 | -0.288 (inactive) | 0.564
35 | CC(O)[C@@H]1C(=O)N2C(C(=O)O)=C(SC3CNC(CNS(N)(=O)=O)C3)C(C)[C@@H]12 (stereo not given in full) | 0.983 (inactive) | 0.831 | 7900 | 8030 | -0.367 (inactive) | -0.0647
36 | O=C(Nc1ccccc1)N1CCN(c2nc(-c3ccccc3)ns2)CC1 | 1.02 (inactive) | 0.483 | 7250 | 7080 | -0.215 (inactive) | 0.0401
37 | CC(NCc1ccc(OCc2cccc(F)c2)cc1)C(N)=O (stereo not given) | 0.935 (inactive) | 1.08 | 7820 | 8360 | -0.428 (inactive) | 0.667
38 | O=C(COc1ccc(C(=O)c2ccccc2)cc1)NC1CCN(Cc2ccccc2)CC1 | 0.922 (inactive) | 0.78 | 6930 | 7520 | -0.391 (inactive) | -0.791
39 | CC(C)CC(CC(=O)NO)C(=O)NC(Cc1ccc2ccccc2c1)C(=O)NC(C)C(=O)NCCN (stereo not given) | 0.928 (inactive) | 0.561 | 8260 | 8900 | -0.492 (inactive) | -0.379
40 | CCC(=C(CC)c1ccc(O)cc1)c1ccc(O)cc1 | 0.852 (inactive) | 1.22 | 7280 | 8550 | -0.347 (inactive) | 0.452
41 | CC(C)c1ccc(NC(=O)Cn2cnc3c2c(=O)n(C)c(=O)n3C)cc1 | 0.933 (inactive) | 1.42 | 7540 | 8090 | 0.298 (inactive) | -0.444
42 | N#CC(=Cc1ccc(O)c(O)c1)C(=O)NCc1ccccc1 | 0.901 (inactive) | 1.14 | 6440 | 7150 | -0.517 (inactive) | 0.15
43 | C[C@]12C=CC(=O)N[C@@H]1CC[C@@H]1[C@H]2CC[C@]2(C)C(C(=O)Nc3cc(C(F)(F)F)ccc3C(F)(F)F)CC[C@@H]12 (stereo not given in full) | 0.962 (inactive) | 0.927 | 6640 | 6910 | -0.568 (inactive) | 0.0125
44 | CCCN(CCc1cccs1)C1CCc2c(O)cccc2C1 (stereo not given) | 0.911 (inactive) | 0.584 | 8660 | 9500 | -0.281 (inactive) | -0.2
45 | CN1[C@@H]2CC(OC(=O)C(CO)c3ccccc3)C[C@H]1[C@@H]1O[C@H]12 (stereo not given in full) | 0.946 (inactive) | 0.844 | 9480 | 10000 | -0.356 (inactive) | 0.736
